Measured values taken from ChEMBL document CHEMBL2218924, “A broad activity screen in support of a chemogenomic map for kinase signalling research and drug discovery” (Biochem J, 2013).

target: Death-associated protein kinase 1 (Homo sapiens) (UniProt P53355); details: at 1 µM
Sequence (P53355 whole entry, looked up): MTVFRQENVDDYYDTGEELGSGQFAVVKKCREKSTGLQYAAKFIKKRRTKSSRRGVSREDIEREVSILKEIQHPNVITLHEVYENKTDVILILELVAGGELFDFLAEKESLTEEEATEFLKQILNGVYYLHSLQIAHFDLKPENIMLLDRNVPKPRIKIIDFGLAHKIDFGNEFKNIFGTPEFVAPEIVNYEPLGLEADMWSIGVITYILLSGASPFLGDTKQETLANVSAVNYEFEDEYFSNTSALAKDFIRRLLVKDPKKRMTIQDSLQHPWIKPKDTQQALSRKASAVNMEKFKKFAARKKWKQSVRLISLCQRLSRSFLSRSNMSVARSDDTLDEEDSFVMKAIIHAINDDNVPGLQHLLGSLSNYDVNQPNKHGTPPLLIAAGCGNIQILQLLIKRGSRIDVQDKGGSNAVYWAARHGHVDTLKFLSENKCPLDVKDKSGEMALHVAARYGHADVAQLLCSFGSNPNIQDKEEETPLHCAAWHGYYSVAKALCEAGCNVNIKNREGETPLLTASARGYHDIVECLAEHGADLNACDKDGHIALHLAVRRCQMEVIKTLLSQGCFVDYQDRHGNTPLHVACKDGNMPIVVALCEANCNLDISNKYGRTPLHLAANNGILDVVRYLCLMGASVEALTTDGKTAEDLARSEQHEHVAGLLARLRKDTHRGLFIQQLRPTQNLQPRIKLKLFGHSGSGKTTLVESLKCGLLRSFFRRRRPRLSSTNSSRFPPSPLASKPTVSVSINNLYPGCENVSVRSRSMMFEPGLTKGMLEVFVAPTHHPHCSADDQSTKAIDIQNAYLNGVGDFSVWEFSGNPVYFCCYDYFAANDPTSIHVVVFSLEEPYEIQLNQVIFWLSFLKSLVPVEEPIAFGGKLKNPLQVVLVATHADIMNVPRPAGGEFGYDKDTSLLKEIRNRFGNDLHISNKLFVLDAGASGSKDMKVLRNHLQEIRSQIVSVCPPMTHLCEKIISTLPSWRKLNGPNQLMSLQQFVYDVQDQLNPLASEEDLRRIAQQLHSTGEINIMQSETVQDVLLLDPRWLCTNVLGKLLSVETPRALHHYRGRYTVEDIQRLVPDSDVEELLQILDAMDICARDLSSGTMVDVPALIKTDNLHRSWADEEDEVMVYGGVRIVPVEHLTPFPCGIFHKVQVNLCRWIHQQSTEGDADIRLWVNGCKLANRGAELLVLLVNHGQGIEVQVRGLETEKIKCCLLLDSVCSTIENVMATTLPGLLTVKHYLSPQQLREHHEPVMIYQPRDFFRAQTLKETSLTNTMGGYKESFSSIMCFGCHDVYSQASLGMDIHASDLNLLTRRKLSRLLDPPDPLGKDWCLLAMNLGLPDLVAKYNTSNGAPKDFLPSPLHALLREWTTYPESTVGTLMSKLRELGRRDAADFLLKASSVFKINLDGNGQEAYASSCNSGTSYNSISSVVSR

| Compound | residual activity [%] |
| --- | --- |
| Oc1ccc(Nc2nc(-c3ccc(Cl)cc3)cs2)cc1 | 90 |
| Nc1ncnc2c1c(-c1ccc(Oc3ccccc3)cc1)cn2C1CCCC1 | 91 |
| CC(=O)O/N=C1\C(=C2\C(=O)Nc3cc(Br)ccc32)Nc2ccccc21 | 98 |
| CO[C@@H]1[C@H](N(C)C(=O)c2ccccc2)C[C@H]2O[C@]1(C)n1c3ccccc3c3c4c(c5c6ccccc6n2c5c31)C(=O)NC4 | 63 |
| COc1cc2nccc(Oc3ccc(NC(=S)NC(=O)c4ccccc4C)cc3)c2cc1OC | 81 |
| CCN(CC)CCCCN1c2ccccc2Oc2ccc(Cl)cc21 | 107 |
| Cn1c2ccccc2c2c3c(c4c5ccccc5n(CCC#N)c4c21)CNC3=O | 101 |
| O=C1NC(=O)c2c1c1c3ccccc3[nH]c1n1cncc21 | 57 |
| Nc1n[nH]c2nc3ccccc3nc12 | 94 |
| Nc1ncnc2[nH]nc(Nc3ccc(F)cc3)c12 | 102 |
| O=Nc1c(-c2c(O)[nH]c3ccccc23)[nH]c2ccccc12 | 91 |
| O=C1NC(=O)/C(=C\c2ccc3nccnc3c2)S1 | 87 |
| Cc1ccc(NC2=CC(=O)c3sc(C)nc3C2=O)cc1 | 87 |
| O=C1NC(=O)c2c1c1c3ccccc3[nH]c1c1[nH]c3cc(Br)ccc3c21 | 85 |
| COc1ccc(OC)c2c(=S)c3ccccc3[nH]c12 | 95 |
| N#Cc1cnc2cnc(NCc3cccnc3)cc2c1Nc1ccc(F)c(Cl)c1 | 69 |

| Compound | residual activity [%] |
| --- | --- |
| Oc1c2ccccc2c2c3c(cccc13)N=N2 | 91 |
| CC(C)n1cnc2/c(=N/c3cccc(Cl)c3)nc(NCCO)[nH]c21 | 89 |
| COc1cccc(-c2cc(=O)c3ccccc3o2)c1N | 81 |
| c1ccc2c(-c3ccncc3)c[nH]c2c1 | 85 |
| COc1cc2ncnc(Nc3ccc(Oc4ccccc4)cc3)c2cc1OC | 100 |
| CC(C)n1cnc2c(NCc3ccccc3)nc(NCCCO)nc21 | 83 |
| c1ccc(-c2n[nH]cc2-c2ccnc3ccccc23)nc1 | 91 |
| O=C(Nc1nc2ccccc2n1CCN1CCOCC1)c1cccc([N+](=O)[O-])c1 | 85 |
| Cc1ccc(S(=O)(=O)/C=C/C#N)cc1 | 88 |
| NC(=O)c1ccc(-c2nc(-c3ccc4c(c3)OCCO4)c(-c3ccccn3)[nH]2)cc1 | 86 |
| O=C(Nc1cccc(Nc2nccc(Nc3cccc(C(F)(F)F)c3)n2)c1)C1CC1 | 98 |
| CC[n+]1c(/C=C/N(C)c2ccccc2)n(-c2ccccc2)c2ccc(-c3nc4ccccc4s3)cc21 | 79 |
| CC#CC(=O)Nc1cc2c(Nc3ccc(F)c(Cl)c3)ncnc2cn1 | 88 |
| Oc1ccc(-c2nc(-c3ccc(F)cc3)c(-c3ccncc3)[nH]2)cc1 | 92 |
| Cc1nc(-c2ccccc2)c(-c2ccncc2)o1 | 81 |
